# Assay results as given in PubChem BioAssay AID743279 (National Center for Advancing Translational Sciences (NCATS), 2014).
# Hit rate of the full screen: of about 360,000 compounds, about 17,000 (4.7%) were called active. Another 5% or so got no clear call; they are omitted. This is one part of a sample in which actives are shown more often than they occur. A number with no mark means an inactive call. Cut-off read from the data, not from the text of the source: active = activity change below about -50%; inconclusive = mostly about -30% to -49%; inactive = weaker than that.
# Test: qHTS for Inhibitors of Inflammasome Signaling: IL-1-beta AlphaLISA Primary Screen
# Conditions: THP-1 LPS/ATP IL-1B secretion, 16 h; at 57.5 µM, hits give low values
# Summary of the method: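 Secreted IL-1B measured by AlphaLISA bead assay after 16 h compound exposure of THP-1 cells; compounds (final up to 57.5 uM) added 1 h before LPS (250 ng/mL) and ATP (1.25 mM) stimulation; lower signal means less secretion.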
# % is set by controls: 0 for no effect and ±100 for the full control effect.
row,Compound,activity change
1,CCC(C)(C)n1nnnc1CN1CCN(c2nc3ccc(C)cc3cc2C#N)CC1,-68.2% (active)
2,OCCNc1nc(Nc2ccc(Cl)c(Cl)c2)nc2ccccc12,-92.5% (active)
3,CC1=C(C(=O)N(C(C)C)C(C)C)CC(CC(=O)NCC2CCCCC2)C(=O)N1Cc1ccccc1 (configuration not stated),-28.7%
4,COc1cccc(CNC(=O)CN2C(=O)NC(Cc3ccccc3)(c3ccccc3)C2=O)c1 (configuration not stated),-58.8% (active)
5,CCc1nc2c(OCc3ccc(Cl)cc3Cl)cccn2c1N(C)C(=O)C(C)C,-84.1% (active)
6,O=C(/C=C/[C@H]1O[C@@H](n2ccc(=O)[nH]c2=O)[C@H](O)[C@@H]1O)NCc1ccccn1,21.7%
7,O=C(/C=C/c1ccc(N2CCOCC2)cc1)c1ccccc1,-239% (active)
8,COC(=O)C1(C(=O)OC)C/C=C\CN(S(=O)(=O)c2ccccc2[N+](=O)[O-])CCC1,18.1%
9,Cc1cc(NC(=O)CCC(=O)N(c2ccccc2)C(C(=O)NC2CCCC2)c2ccncc2)no1 (configuration not stated),-1.05%
10,COc1ccc(CCn2c(=N)c(C(=O)NCc3ccco3)cc3c(=O)n4cccc(C)c4nc32)cc1,-53.7% (active)
11,COC(=O)c1cc(NC(=O)Cc2ccccc2[N+](=O)[O-])ccc1Cl,11.8%
12,COc1cc2[nH]c(O)c(C=O)c2cc1OC,-8.17%
13,CC12c3ccccc3C(c3ccccc31)C1C(=O)N(Cc3cccnc3)C(=O)C12 (configuration not stated),-50.6% (active)
14,CCOC(=O)CSc1nncc2ccc(OC)c(OC)c12,-8.55%
15,CCOc1ccc(-n2c(SCC(=O)Nc3ccc(OC)cc3)nc3sc4c(c3c2=O)CCN(C)C4)cc1,-16%
16,Cc1cccc(C)c1NC(=O)COC(=O)c1ccccc1O,12.4%
17,COc1ccc(/C=C(\C#N)c2c[nH]c3ccccc23)cc1,-102% (active)
18,CC(C)(C)OC(=O)N1CCC(C(=O)Nc2cccc(C(=O)NCCc3ccccc3)c2)CC1,17.9%
19,COc1ccccc1CCNS(=O)(=O)c1cn(C)nc1C,-3.36%
20,Cc1nn(-c2ccc(F)cc2)c(Cl)c1/C=C(/CCC(=O)O)c1nc2ccccc2s1,19.2%
21,CCOc1ccc(NC(=O)CN(C)C(=O)CSc2ccccc2)cc1OCC,5.24%
22,CCN(C[C@H]1N[C@@](CC)(C(=O)OC)[C@H]2C(=O)N(Cc3ccccc3)C(=O)[C@@H]12)S(=O)(=O)c1ccccc1,-2.92%
23,Nn1c(SCC(=O)Nc2nccs2)nnc1-c1ccco1,-6.29%

row,Compound,activity change
1,COc1ccc(OCC(O)CN(C)C(=O)C(C)Oc2ccccc2)cc1 (configuration not stated),-1.85%
2,CCN1CCN(C(=O)CN(C)S(=O)(=O)c2ccc(OC)cc2)CC1,-5.95%
3,O=C(NC(Cc1ccccc1)C(=O)N1CCCC(C(F)(F)F)C1)c1ccccc1 (configuration not stated),1.82%
4,O=C(Nc1cccc(C(F)(F)F)c1)c1ccc(N2CCNCC2)c([N+](=O)[O-])c1,-82.2% (active)
5,O=C(Cc1ccc(-c2ccccc2)cc1)NC(c1ccccc1)c1ccccc1,18.8%
6,CC(C)(C)OC(=O)CNC(=O)c1[nH]cnc1C(=O)N[C@@H](Cc1ccccc1)C(=O)OCc1ccccc1,52.8%
7,O=C(Nc1ccc2c(c1)OCCO2)C(C1CC1)N1CCC(Cc2ccccc2)CC1 (configuration not stated),11.6%
8,COc1cccc(-c2cnc3c(NC(C)=O)cc(-c4cc(F)ccc4OC)cn23)c1,-11.1%
9,Cc1nc(-c2ccccc2)sc1C(=O)/C=C/N(C)C,-11.9%
10,CC(=O)Nc1ccc(SCC(=O)NC(=O)c2ccc(Cl)cc2)cc1,-2.04%
11,CC(Oc1ccc(F)cc1)C(=O)Nc1cc(S(=O)(=O)N2CCOCC2)ccc1N1CCN(C)CC1 (configuration not stated),-9.51%
12,CSc1ccccc1C(=O)Nc1cccc(C(C)=O)c1,-2.09%
13,COc1cccc(C(=O)Nc2ccc(N3CCN(C(=O)c4ccco4)CC3)cc2)c1,-73.8% (active)
14,CCCS(=O)(=O)NC(=O)C1(C)CCCN(C(=O)c2cccs2)C1 (configuration not stated),1.15%
15,CCC(O)C1CCN(Cc2cn(-c3ccc(OC)cc3)nc2-c2cccc(F)c2)CC1 (configuration not stated),-60.7% (active)
16,CCc1nc2ccc(C(=O)NC3CCN(Cc4ccccc4)CC3)cn2c1N(CC)CCOC,-7.01%
17,O=C(/C=C/c1cccs1)c1cc(Cl)ccc1OC(=O)N1CCOCC1,-111% (active)
18,CCOC(=O)N1CCN(C(=O)c2ccc(S(=O)(=O)Nc3cccc(C(F)(F)F)c3)cc2)CC1,0.178%
19,CC(C)Cn1cc(-c2cncc3nccn23)cn1,-7.82%
20,O=C(/C=C/NNC(=O)c1cccc(Br)c1)c1ccccc1,-15.9%
21,O=C(NCc1cccc(CNC(=O)Nc2cccc(O)c2)c1)Nc1cccc(O)c1,-13%
22,OC(c1ccccc1)(c1ccccc1)C1CCN(CCCOc2ccccc2)CC1,-28.1%
23,COc1ccc(C(C(=O)NC2CCCCC2)N(C(=O)c2snc(C(N)=O)c2N)c2ccccc2OC)cc1 (configuration not stated),-4.36%

row,Compound,activity change
1,COc1cc(/C=C/c2ccc(/C=C/c3cc(OC)c(OC)c(OC)c3)cc2)cc(OC)c1OC,94.5%
2,COc1cccc(/C=N/NC(=O)CNC(=O)c2ccc(S(=O)(=O)N3CCOCC3)cc2)c1OC,-0.608%
3,CC(Sc1ccc(S(=O)(=O)N2CCN(C)CC2)cn1)C(=O)NC1CCCC(C)C1C (configuration not stated),-7.4%
4,c1ccc(Cc2c(-c3ccco3)nc3c4ccccc4ccn23)cc1,-21.7%
5,Cc1cc(=O)n2[nH]c(-c3cccc(Cl)c3)cc2n1,9.73%
6,CN1OC[C@@H]2CN(S(=O)(=O)c3cccc(C(F)(F)F)c3)[C@H](c3ccc(-c4cc5ccccc5o4)cc3)C[C@@H]21,-0.573%
7,CC(=O)COc1ccc2c(-c3ccccc3)cc(=O)oc2c1,-27.2%
8,O=C1[C@H]2[C@@H](c3ccc(Cl)cc3)N3C(=O)N(c4cccc(F)c4)C(=O)[C@@]3(Cc3ccccc3)[C@H]2C(=O)N1C1CCCCC1,-4.9%
9,CN1C[C@@H](CO)O[C@@H](n2cnc3c(N4CCN(CCO)CC4)ncnc32)C1,23.3%
10,COc1ccc(CNC(=O)CCN2C(=O)c3ccccc3C2=O)cc1,-9.34%
11,COCC1CCCCN1C(=O)c1cc(COc2ccc(C)c(C)c2)on1 (configuration not stated),22.6%
12,Cc1ccc(C)c(-n2c(SCC(=O)O)nc3sc4c(c3c2=O)CCCC4)c1,0.0998%
13,COc1ccccc1OCC(O)CN1CCOCC1 (configuration not stated),5.64%
14,O=C(NCc1ccc(F)cc1)c1cc(C2CCCCN2C(=O)C2CCCCC2)on1 (configuration not stated),-0.0267%
15,CCCNC(=O)C1(C)CCN1C(=O)C1(c2ccccc2)CC1 (configuration not stated),0%
16,CCOc1ccc(C(=O)Nc2c3c(nn2-c2ccccc2)CS(=O)(=O)C3)cc1,12.2%
17,Clc1ccc(-n2nnnc2CN2CCCCC2)cc1Cl,9.91%
18,O=C(CCCOc1ccc(Cl)cc1Cl)NNC(=O)C1CCC1,-7.73%
19,O=C(/C(=N\O)n1cncn1)c1ccc(Br)cc1Br,-12.3%
20,Cc1cccc[n+]1CC(=O)c1ccccc1,22.7%
21,O=C(OC1CC2CC1[C@H]1CCCCN1C2=O)N1CCOCC1 (some centres not stated),7.59%
22,COc1ccc(-c2nc(N)ncc2-c2ccc(Cl)cc2)c(O)c1,-11.3%
23,CCCCC[C@@H]1C=C(C(=O)OCC)[C@H](c2ccccc2)N1S(=O)(=O)c1ccc(C)cc1,37.3%

row,Compound,activity change
1,CC(=O)c1nn(-c2ccccc2)c(=Nc2ccccc2)cc1C,-11%
2,CCN1C(=O)[C@H]2[C@@H](c3ccccc3)N[C@]3(CCCN(Cc4ccc(C)cc4)C3=O)[C@H]2C1=O,-7.34%
3,Cc1nn(C(C)C(=O)NCCC2=CCCCC2)c(=O)c2nn(-c3ccccc3)c(C)c12 (configuration not stated),14.5%
4,O=C(N[C@H]1C/C=C\C(c2cccc(F)c2)N(Cc2ccccc2)C(=O)C1)OCC1c2ccccc2-c2ccccc21 (some centres not stated),-10%
5,CCOC(=O)c1c(-c2ccccc2)oc2cc(Br)c(O)cc12,0%
6,C=CC[n+]1c(-c2ccc(C)cc2)csc1NNC(=O)Nc1ccccc1,-79.2% (active)
7,Cn1c2c(c(=O)n(C)c1=O)C(c1cccc(F)c1)C(C#N)=C(N)O2 (configuration not stated),5.24%
8,CC1C(=O)N(Cc2ccccc2)c2ccccc2N1C(=O)c1ccccc1 (configuration not stated),0.175%
9,COc1ccc(Cl)cc1C=CC=NNC(=O)c1ccncc1,-5.27%
10,Cc1ccc(NC(=O)Cn2sc3ccccc3c2=O)cc1,-108% (active)
11,N#Cc1nc(COc2ccc(-c3ccccc3)cc2)oc1NCc1cccnc1,-79.6% (active)
12,CC1(C)OC(=O)C2=C(C[C@@H](C3CC3)O[C@H]2CCc2cccc(Cl)c2)O1,24.6%
13,CC1CC(NC(=S)N(C)C)CC(C)(C)C1 (configuration not stated),31.1%
14,COc1cc2c(cc1OC)CN(C(=O)c1ccc(S(=O)(=O)N3CCCCCC3)cc1)CC2,-4.82%
15,Cc1ccc(C)c(NC(CC(=O)c2ccccc2)C(=O)OCC(=O)c2cccs2)c1 (configuration not stated),7.47%
16,Cc1ccc(NS(=O)(=O)c2ccc(C(=O)NCCCN3CCOCC3)cc2)cc1,6.14%
17,COc1ccc(OC)c(Nc2nc(-c3ccc(O)c(O)c3)cs2)c1,-70% (active)
18,COCCCN(C(=O)Cn1ncc2c(=O)oc3ccc(C)cc3c21)C(C)c1ccncc1 (configuration not stated),7.95%
19,CN(C)CCNC(=O)/C(=C/c1cccc([N+](=O)[O-])c1)NC(=O)c1ccccc1,-4.01%
20,Cc1nc2ccccc2c(=O)n1NC(=O)c1ccc(Cl)c([N+](=O)[O-])c1,-60.1% (active)
21,COc1ccc(CC(N)c2csc(NC(=O)NC(c3ccccc3)c3ccccc3)n2)cc1 (configuration not stated),-61.5% (active)
22,CN=C(NC#N)NCCSCc1nc[nH]c1C,33.7%
23,COCCN(C(=O)C(C)N1C(=O)c2ccccc2C1=O)c1c(N)n(CC(C)C)c(=O)[nH]c1=O (configuration not stated),13.1%
